High-throughput results deposited in PubChem by National Center for Advancing Translational Sciences (NCATS).
Pf growth 96h: P. falciparum growth inhibition at 96 hour, primary screen for plastid delayed-death inhibitors | P. falciparum luciferase reporter growth, 96 h | Potency, µM (series often up to 28.7 µM), for the others: at the highest dose activity change, negative = inhibition, most hits filed as inhibitors | actives 6.9% (n = 320,000) | AID 504834; further: potency means the concentration at half of the fitted maximal effect; on the % scale 0 is the no-effect control and ±100 the full control effect
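Compounds incubated with erythrocytes infected by luciferase-expressing P. falciparum (2% hematocrit, 0.05% parasitemia final) for 96 hours, 37 C in 5% CO2. Growth inhibition scored as decreased luciferase luminescence.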
Shiga inhibitor: blocks Shiga toxin action in Vero cells; AID 2315; actives 9.2% (n = 290,000); inhibition, % at 38.7 µM; Vero cells, Shiga toxin protein synthesis inhibition reporter; in the data active means inhibition mostly above about 28%, no sharp cut-off; inactive means mostly below about 43%; further: 0% is about no effect
Cycloheximide cs: counter-screen for Shiga toxin inhibitors: cycloheximide protein synthesis inhibition. actives 12% (n = 300,000). cell reporter, cycloheximide protein synthesis inhibition counterscreen. max response, %. AID 2314; in the data active means max response mostly above about 13%, no sharp cut-off; inactive means mostly below about 14%; further: read at 38.3 µM for the half of the compounds with a filed dose; 0% is about no effect
Pf growth 48h: inhibits P. falciparum growth in the first generation, 48 h | P. falciparum luciferase growth in erythrocytes, 48 h | Potency, µM (doses to about 28.7 µM), inactives show top-dose activity change, negative = inhibition, hits mostly inhibitors | actives 5.9% (n = 310,000) | AID 504832; further: potency means the concentration at half of the fitted maximal effect; on the % scale 0 is the no-effect control and ±100 the full control effect
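Cell-based growth assay: transgenic P. falciparum expressing firefly luciferase, cultured in red cells within RPMI 1640 containing 0.5% w/v Albumax, 24 mM bicarbonate and gentamycin. A drop in luciferase activity indicates inhibition.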
NS1 inh: inhibitors of influenza NS1 protein function | Potency, µM (titrated, usually from 46.1 µM), without a hit: at the top dose activity, positive = more growth | actives 0.4% (n = 270,000) | AID 2326; calls by dose curve; further: potency means the concentration at half of the fitted maximal effect; actives are rising curves; nearly all actives have a fitted effect of over 50% in size
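A cell-based growth assay was used: compounds that relieve NS1-induced slow growth of budding yeast raise OD600. Assay medium was yeast nitrogen base with ammonium sulphate and -URA supplement, pH 6.0, with 2% galactose.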
* hit, by the source's call; ? = inconclusive; . = no result shown; ! = not confirmed by another sample; [ ] = another dose, or the depositor's remark. Shown are actives, neighbours in structure and some others; about 21% of the full set was active somewhere. Unless noted, the call rests on the fitted dose curve; in most records, active means well fitted inhibition curve with a large enough effect; inconclusive means small, poorly fitted or top-dose-only effect, or another doubt; inactive means no such curve, though single readings can be large or run the other way.

SMILES | Pf growth 96h | Shiga inhibitor | Cycloheximide cs | Pf growth 48h | NS1 inh
CCCCOc1ccc(C(=O)N/C(=C\c2cccc([N+](=O)[O-])c2)C(=O)OCCC)cc1 | 1.7µM* | 60 | 11 | ? | 4%
CCc1ccc(/C=C/c2c([N+](=O)[O-])c(=O)n(C)c(=O)n2C)cc1 | 38% | -3 | 12 | 2.3µM* | -11%
Cc1ccc(C(=O)N/C(=C\c2cn(S(=O)(=O)N(C)C)c3ccccc23)C(=O)NCCCN2CCOCC2)cc1 | ? | -5 | 1 | ? | 1%
Cc1nccc(-c2ccc3c(c2)OCO3)n1 | 45% | 14 | 13 | ? | .
Cc1ccc(S(=O)(=O)NCCSc2nnnn2C)cc1 | 36% | -3 | -3 | 12% | 6%
CCOC(=O)c1c(-c2ccc(Cl)cc2)csc1NC(=O)CNCc1ccco1 | ? | -6 | -2 | ? | 8%
Cc1onc(-c2ccccc2)c1C(=O)N1CC(C)OC(C)C1 (stereo unspecified) | 177% | -23 | -1 | -4% | -11%
Cc1cc(-c2ccccc2)cc(-c2ccccc2)[n+]1C | 0.93µM* | -12 | -1 | 10µM* | .
CN(NS(=O)(=O)c1ccc(Br)cc1)c1nc(C(F)(F)F)nc2ccccc12 | 13% | -5 | 8 | 0% | .
COc1cccc(N(C(=O)c2ccco2)c2nc(-c3sc(NC(=O)c4ccco4)nc3C)cs2)c1 | ? | -3 | 2 | ? | 17%
CCCCn1c(N)c(C(=O)OCC2CCCO2)c2nc3ccccc3nc21 (stereo unspecified) | 18% | -8 | 5 | 9.3µM* | -33%
Cc1nc(NCCCn2ccnc2)c2oc3ccccc3c2n1 | ? | 33 | 16* | ? | ?
O=C(CSc1ccccn1)Nc1nc2ccccc2s1 | 2.9µM* | 19 | 28* | 45% | 7%
O=[N+]([O-])c1cccc(N(CC(O)CN2CCCCC2)S(=O)(=O)c2ccccc2)c1 (stereo unspecified) | ? | -3 | -3 | -3% | 10%
Cc1nn(-c2ccccc2)c2nc(-c3ccncc3)cc(C(=O)NCc3ccco3)c12 | 10µM* | 2 | 2 | 3.7µM* | 7%
NC1=NC(=O)C(Cc2ccc(Br)cc2)S1 (stereo unspecified) | -6% | -7 | -3 | 17% | 15%
CCC(=O)N1CCc2cc(S(=O)(=O)CCC(=O)NCc3cccc(OC)c3)ccc21 | 6% | -10 | -1 | 0% | -5%
O=C(NCCOc1ccccc1Cl)C(=O)c1c[nH]c2ccccc12 | 0% | 34 | 12 | 31% | .
COc1ccc(C(=O)c2ccc(OC)c(N)c2)cc1N | . | 122* | 50* | 135% | 13%
Cc1cc(C(=O)COC(=O)c2ccc[nH]c2=O)c(C)n1-c1ccccc1 | 76% | 24 | 23 | 78% | -9%
Cc1sc(-c2ccncc2)nc1OC(=O)c1ccc(F)cc1F | -3% | 39 | -8 | ? | .
C=C[C@@H]1CN2CC[C@H]1CC2[C@H](O)c1ccnc2ccccc12 (stereo partly specified) | . | . | . | . | -4%
COc1ccc(C2=NN(C(=S)Nc3ccccc3)C(c3ccccc3)C2)cc1 (stereo unspecified) | 44% | 1 | -2 | 15µM* | 28%
CC1CCN(CCC(=O)Nc2ccc(Cl)cc2)CC1 | -7% | -25 | 0 | ? | 2%
COc1ccccc1Cn1c(C(C)C)nc2ccccc21 | ? | -11 | -3 | ? | 1%
SMILES | Pf growth 96h | Shiga inhibitor | Cycloheximide cs | Pf growth 48h | NS1 inh
COc1ccccc1-c1cn(S(=O)(=O)c2ccc(C)cc2)nc1N | -5% | -7 | 1 | -26% | -21%
CCCCCC(=O)Nc1nc(C)c(-c2csc(Nc3cc(OC)ccc3OC)n2)s1 | 12µM* | -3 | -1 | 6.6µM* | 12%
COc1cccc(-c2cc(C(F)(F)F)n3nc(C(=O)N4CCCCC4c4cccnc4)cc3n2)c1 (stereo unspecified) | ? | 51* | 19* | 3.7µM* | .
Cc1ccc(NC(=O)Cc2c(O)c3ccccc3[nH]c2=O)c(C)c1 | 57% | 22 | 18* | 21% | 2%
Brc1ccc(OCc2ccccc2)c(CNCC2CCCO2)c1 (stereo unspecified) | 33% | -11 | -3 | -5% | 0%
Fc1ccc(Cn2nnnc2C(c2ccc(Cl)cc2)N2CC=C(c3ccc(F)cc3)CC2)cc1 (stereo unspecified) | 46% | 14 | 3 | 12µM* | -1%
CCN(CC)c1ccc(/C=N/Nc2nc3ccccc3[nH]2)c(O)c1 | 1.2µM* | 100* | 52* | . | -62%
CCCN1C2CCCC1CC(NC(=O)c1ccc(C(C)(C)C)cc1)C2 (stereo unspecified) | 0% | 81 | 13* | 11% | -4%
CN(C(=O)Oc1ccc(C(C)(C)C)cc1)c1ccccc1 | ? | 59* | 19* | ? | -8%
